Hit rate of the full screen: of about 69,000 compounds, about 8,600 (12%) showed an effect of 50% or more. The sample holds strong results, similar compounds and a random draw of the others, so the mix is not that of the screen.

This assay has as its system Plasmodium berghei. As to the kind of experiment: Screen against P. berghei liver stage (PbLuc), transformed with Luciferase, at 10uM. The assay is classed as functional, HepG2. The following applies: tested at 10 uM.
In the case of `Cc1cnc(N2CC[C@H]3[C@@H]2CCC(=O)N3c2ccccc2)nc1`, the INHIBITION was 2.7%. To `Cc1csc(CN2CC[C@H]3C[C@@H](c4noc(C)n4)O[C@@H]3C2)n1` belongs 29%; to `CCc1oc(C(=O)NC(C)Cc2cnccn2)cc1CN1CCCC1` (centres undefined), 30%; to `Cc1cc(CN2CCc3cncnc3C2)no1`, 23.9%. `Cc1noc(C)c1CC(=O)NCC(C(C)C)N1CCOCC1` (centres undefined): the INHIBITION turned out to be 58.2%. With `CC(=O)c1ccc(-c2cnn(CC(=O)Nc3cc(C)nn3C)c2)nc1`, the INHIBITION is 28.7%. To `CC(C)[C@@H]1CN(C(=O)C2(c3ccccc3)CCN(C)CC2)C[C@H]1N(C)C` belongs 39.4%. To `O=c1[nH]c(N2CCOCC2)nc2c1CN(Cc1cccnc1)CC2` belongs -4.51%.

With `OC(CN1CCN(Cc2nnc(C3CC3)o2)CC1)c1ccccc1` (centres undefined), the INHIBITION worked out at -7.06%. To `Cc1cccc(N2CCN(CCC(=O)NCc3cnc(C)cn3)CC2)c1` belongs 45.8%; to `O=C(C1CCOC1)N1CCN(CC2CC2)c2ccccc21` (centres undefined), 42.8%; to `CCc1c(C)n(CC(C)=O)c2nc3ccccc3n2c1=O`, 4.66%. Under `Cc1ccc(N2C[C@@H]3CN(C(=O)NC4CCCC4)C[C@]3(C(=O)O)C2)nn1` stands 56.6%; under `Cc1ccc(CC2COCCN(Cc3ccccc3)C2)nc1` (centres undefined), 35%; under `Cc1nc(NS(=O)(=O)c2ccc(C)c(Br)c2)no1`, 68.3%. On to `Cn1nccc1C(=O)N1CCC(c2ncc(Cl)cc2S(C)(=O)=O)CC1`, for which the INHIBITION came out at 30.4%. Under `CCSc1ncc(CN2CCN(c3ncc(C)c(N)n3)CC2)cn1` stands -37.7%. To `Cc1nc(N2CCCC2)nc2c1CN(C(C)C)CC2` belongs -10.4%; to `CSCC(=O)N1CCCN(c2ccncc2C)CC1`, 49.2%; to `Cc1nn(C)c(N2CCOCC2)c1CNC1CCc2ccccc2C1` (centres undefined), 35.7%. For the molecule `CCOC1CCN(C(=O)NCc2ccc(C(=O)N(C)C(C)C)cc2)CC1`, the INHIBITION turned out to be 27.6%. `COc1ccc(-c2nnc(SC(C)C(=O)NC3CCCC3)[nH]2)c(OC)c1` (centres undefined): the INHIBITION was determined as 51.7%.

For `CC(=O)N1CCC(c2cc3c(ncn3C)c(-c3cnn(C)c3)n2)CC1`, the INHIBITION is 33.4%.

Regarding `CN1CCN(c2cc(CNCc3cccc4c3OCO4)ccn2)CC1`, the INHIBITION was 73.9%.

As for `Cc1cnccc1CN1Cc2ccccc2OC2(CCC(CO)CC2)C1` (centres undefined), the INHIBITION was determined as 41.2%.

Regarding `CC(=O)NCCc1ccc(S(=O)(=O)Nc2ccc(C)cc2F)s1`, the INHIBITION is listed as -44.2%. To `Cc1nn(C)cc1CN(C)C(=O)c1cccnc1` belongs -13.6%. Under `CCOc1cc(CNCCCn2ccnc2)cc(Cl)c1OCC` stands 58.1%. To `CN1CCC2(CCN(CC3CC3)CC2)C1=O` belongs 23.3%; to `O=C(CO[C@@H]1CC[C@H]2[C@H]1OCCN2CC1CCOCC1)N1CCCC1`, 11.9%; to `Cc1ncc(-c2ccnc(N3CCN(C)CC3)n2)c(-c2cccnc2)n1`, 21.9%. Take `CN1CCc2nc(C3CCCN(S(=O)(=O)c4ccccc4)C3)ncc2C1` (centres undefined): the INHIBITION is listed as 29.85%.

For the molecule `O=c1oc(-c2ccc(F)cc2)nn1CN1CCN(C2CCCC2)CC1`, the INHIBITION is recorded as 29.4%. To `CCc1cc(CNC(=O)N2CCC(Cc3cnn(C)c3)C2)on1` (centres undefined) belongs 3.1%; to `CCc1sc(C(=O)NC2CC2)cc1C`, 38%. As to `O=c1c2sccc2nc2n1CCN(Cc1ccsc1)CC2`, the INHIBITION is reported as 5.11%. For the molecule `CCS(=O)(=O)N1CCC2(CCC(N3CCCC3)c3ccccc32)CC1` (centres undefined), the INHIBITION was found to be 23.1%.

On to `COc1cccc(CN(C)CCCn2cnc3c(N)ncnc32)c1`, for which the INHIBITION was determined as 9.84%. Take `c1csc(CN2CCC3(CCCN3CC3CC3)CC2)n1`: the INHIBITION is 33%.

Regarding `CCn1nc(C)c(NC(=O)CN2CCN(C(C)=O)CC2)c1C`, the INHIBITION was -4.23%. As for `CC(C)CNC(=O)C1=NOC2(CCN(Cc3ccc(C(C)C)cc3)C2)C1` (centres undefined), the INHIBITION was found to be 80.2%. To `CS(=O)(=O)CCn1ccc(NC(=O)Cc2ccccc2Cl)n1` belongs 25.2%. Under `CCC(=O)N1CCC(Cc2ccccc2-c2ccncc2)(C(N)=O)C1` (centres undefined) stands 7.52%. As to `Cc1ccccc1-n1ncc2c(=O)n(CCN3CCCC3)cnc21`, the INHIBITION is reported as -16.3%. To `CCN(CC)C(=O)c1ccc(Cl)c(NC(=O)c2cc[nH]n2)c1` belongs 9.41%. For `CCOCCN1CCN(CCCS(C)(=O)=O)CC1C` (centres undefined), the INHIBITION is -52.5%. Under `Cc1cnn(CCNCC(=O)NC(C)c2ccc3c(c2)OCCO3)c1` (centres undefined) stands 8.64%.

For `COc1ncnc2c1CCN(C(=O)Cc1cccc(F)c1)CC2`, the INHIBITION is on record as 52.6%.

`COc1ccc(CN(C)C2CCN(C(=O)C(C)C)CC2)c2cccnc12`: the INHIBITION is on record as 8.97%.

On to `Cn1nc(CO)c2c1CCN(c1ncnc3c1CCNCC3)C2`, for which the INHIBITION amounted to 26.8%. Under `CC1(Cc2ccc(Cl)cc2)Cc2cc(CCC(=O)O)ccc2O1` (centres undefined) stands -29.4%; under `Cc1[nH]c2ccc(C#N)cc2c1CCNc1ncnc2c1CCNCC2`, 44.3%. As to `COc1ccccc1CNC(=O)CNc1ccccc1C(C)=O`, the INHIBITION amounted to -33.4%. To `COCCN1CC(C(=O)NCc2cccnc2-n2cccn2)CC1=O` (centres undefined) belongs -29.8%; to `CCc1ccc2ncn(Cc3ncc[nH]3)c(=O)c2c1`, 15.2%.

Regarding `O=C(c1ccco1)N1CCc2c(COCC3CC3)cncc2C1`, the INHIBITION was found to be -3.88%. Turning to `Cc1noc(C)c1CN1CCc2ncnc(-c3ccc(F)cc3)c2CC1`, the INHIBITION stood at 67.5%.

As to `COc1ccc(CC(=O)N2CCCC(c3cc(C)[nH]n3)C2)cc1` (centres undefined), the INHIBITION turned out to be 28.62%. In the case of `CN(CC(F)(F)F)C(=O)Cn1cc(NC(=O)C(C)(C)C)cn1`, the INHIBITION was -0.551%. To `CNc1ncc(CN(C)c2nc(C)c3ccc(S(C)(=O)=O)cc3n2)cn1` belongs -9.54%. Regarding `CCN1CCC(CC(=O)NC[C@H]2CCc3ccccc3O2)CC1`, the INHIBITION was 39.9%. Under `Cn1cc(CN2CC[C@H]3O[C@H](C(=O)NCc4ccco4)CC[C@H]32)cn1` stands -20.6%; under `CC(C)Cc1cn(C2CCN(C(C)CC3CC3)CC2)nn1` (centres undefined), -129%. To `CC(C)Cc1cc(C(=O)N2CCC(Oc3cccnc3)CC2)n(C)n1` belongs 5.11%; to `CC1CCC(NC(=O)c2nn(C)cc2Br)CC1` (centres undefined), 65.2%; to `COCC(=O)N1CCCC1c1ccc(C(=O)NCc2ccccc2Cl)s1` (centres undefined), -9.66%. Consider `COCCN1CCN(C(=O)NC2CC2)Cc2ccc(C)nc21`, for which the INHIBITION is 60.1%.

In the case of `CN(C)CCN1C(=O)C[C@@H]2[C@@H]1CCN2S(=O)(=O)c1ccccc1`, the INHIBITION worked out at -71.3%. On to `CC1CCCCN1c1nc2c(c(=O)[nH]1)CCN(Cc1ccccc1O)C2` (centres undefined), for which the INHIBITION is given as 23.4%. Under `O=S(=O)(CCNCCn1cccn1)c1ccccc1` stands 19.8%; under `COc1c(C2CCCN2CC(=O)N(C)Cc2ccco2)c(C)nn1C` (centres undefined), 89.4%. `O=C(O)c1cccnc1CN(Cc1ccsc1)C1CC1`: the INHIBITION is listed as 87.5%. Under `CC(C)CN1CCC2(CC1)CC(NS(C)(=O)=O)c1ccccc1O2` (centres undefined) stands 6.55%. To `Cc1cccc(CN2CCc3nnc(CN4CCCCC4)n3CC2)n1` belongs -89.8%. With `COc1ccc(CCCN2C(=O)O[C@@H]3CN(C4CCOCC4)C[C@@H]32)cc1`, the INHIBITION was found to be 34.9%.

Turning to `CCOc1ncccc1CNC(=O)NC1CCOc2ccccc21` (centres undefined), the INHIBITION was 52.5%. Turning to `COC[C@H]1CC[C@H]2[C@H](CCN2C(=O)c2ccncc2F)O1`, the INHIBITION is 8.52%.

Take `CCS(=O)(=O)N1Cc2c(Cn3ccnc3)nn(C)c2C1`: the INHIBITION was 26.5%. Under `O=C1NCCCCC1NC(=O)N1CCCc2cc(F)ccc21` (centres undefined) stands 58.9%; under `CSCCC1c2nc[nH]c2CCN1Cc1[nH]c2ccc(F)cc2c1C` (centres undefined), 17.9%. Under `c1csc(CN2C[C@@H]3OCCN(CC4CCCO4)[C@@H]3C2)c1` (some centres undefined) stands -21.5%; under `CS(=O)(=O)NCC(=O)N[C@H]1CN(CC2CC2)C[C@@H]1c1ccccc1`, 65.3%. Under `CCOc1cc(CN(C)Cc2ccccc2)ccc1OC(F)F` stands 68.8%; under `CS(=O)(=O)c1cc(C(=O)NS(=O)(=O)Cc2ccc(F)cc2)ccc1Cl`, 37.7%; under `Cn1cc(CCC(=O)N2CCCC(n3cncn3)C2)cn1` (centres undefined), 19.4%. Regarding `Cc1cc(N2CCCC(c3nccnc3N(C)C)C2)ncn1` (centres undefined), the INHIBITION was determined as 5.25%. On to `COCc1cccc(C(=O)N2CCCC2)c1`, for which the INHIBITION was determined as 1.98%. Under `COCCN1CCC2(CC1)CC(NC(=O)C1CC1)c1ccccc1O2` (centres undefined) stands 16.1%; under `CCNC(=O)[C@@H]1C[C@H](N)CN1c1cc(CC)nc(N(C)C)n1`, -69.6%; under `CC(C)Cn1c(=O)n(CCCn2cccn2)c2cc(C(=O)O)cnc21`, -18.1%. To `CC(=O)Nn1ccc2c(nnc3c(-c4ccccc4)cnn32)c1=O` belongs 58.5%; to `O=S(=O)(NCc1ccccc1)Nc1ccc(-n2ccnc2)cc1`, 44.8%.

As for `CC(C)(C)c1nc(CN(Cc2cccs2)CC2CCCO2)no1` (centres undefined), the INHIBITION was determined as 11.2%. For `COCCn1cc2c(n1)C(CNS(C)(=O)=O)OCC2` (centres undefined), the INHIBITION was -31%. `CCN1CCC2(CN(C(=O)N(C)C)CC23CCNCC3)C1=O` (centres undefined): the INHIBITION is given as -3.58%. For `COC(=O)C1CCN(C(=O)Cn2ccc(-c3ccccc3)n2)CC1`, the INHIBITION is reported as -35%. With `Cn1c2c(c(=O)c3ccccc31)CCC(C)(C)O2`, the INHIBITION is recorded as -27.3%. Under `CN1CCN(C(=O)c2cn3ccsc3n2)[C@H]2CS(=O)(=O)C[C@H]21` stands 38.5%; under `COCCn1cncc1CN1CCCC(C(=O)Cc2ccccc2)C1` (centres undefined), 20.5%. `CN(C)[C@@H]1CCN(c2ncc(F)cn2)[C@H]1Cc1ccncc1`: the INHIBITION worked out at -42.9%. Under `Cc1c(NC(=O)NCCO)cccc1OC1CCCC1` stands -2.27%; under `CN(Cc1cnc2ccccc2c1)C(=O)C(c1ccccc1F)N(C)C` (centres undefined), 4.64%; under `CCCC(C)CN1CCC(n2cc(C3CCCC3)nn2)CC1` (centres undefined), 61.1%. Under `Cc1ccc(C(=O)N(C)Cc2csc(Br)c2)c(=O)[nH]1` stands 21.8%.

The values are drawn from ChEMBL document CHEMBL4513216, “Probing the Open Global Health Chemical Diversity Library for Multistage-Active Starting Points for Next-Generation Antimalarials” (ACS Infect Dis, 2020).
